ClpP mod: qHTS Assay for Activators of ClpP | ATP-dependent Clp protease proteolytic subunit (Bacillus subtilis (strain 168)), P80244 | purified B. subtilis ClpP, FRET peptide cleavage, 20 min | Potency, µM (highest dose often 57.5 µM), for the others: top-dose activity change, negative = active | 340,000 compounds, 1.9% hits; active = well fitted falling curve with a large enough effect; inconclusive = small, poorly fitted or top-dose-only effect; inactive = no such curve, though single readings can be large or run the other way; also: the source files actives as falling curves though it sought activators and does not explain the sign; nearly all actives have a fitted effect of over 65% in size
Target sequence (P80244 whole entry, looked up): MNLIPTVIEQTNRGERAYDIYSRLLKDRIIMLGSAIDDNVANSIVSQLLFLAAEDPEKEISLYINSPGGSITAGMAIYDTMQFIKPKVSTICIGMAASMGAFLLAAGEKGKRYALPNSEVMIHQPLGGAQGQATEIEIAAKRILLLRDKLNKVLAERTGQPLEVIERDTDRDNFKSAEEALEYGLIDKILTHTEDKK
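Buffer: 100 mM Tris/HCl pH8, 100 mM KCl, 0.05% low protease BSA, 2.5% glycerol, 0.01% Tween-20. ClpP 10 microg/mL final; 20 min RT; delta FRET normalized to ADEP and DMSO controls.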
USP2a inh: inhibitors of human ubiquitin-specific protease USP2a; O75604; USP2 core, Ub-CHOP2 coupled fluorogenic reporter, 485/531; Potency, µM (highest dose often 38.3 µM), for the others: top-dose activity change, negative = inhibition, most hits filed as inhibitors; 330,000 compounds, 0.01% hits;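 also: plate controls were DMSO wells for no effect and full inhibition by NEM control for full effect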
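Cell-free coupled assay: 10nM USP2 core preincubated 30min RT with compound in Tris-HCl pH 8.0/CaCl2/CHAPS buffer, then 25nM Ub-CHOP2 and 25nM reporter substrate; fluorescence (Ex 485/Em 531) read after 60min RT, normalized to NEM inhibition, concentration-response curves fitted.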
Eya2 inh: inhibitors of human Eya2 phosphatase activity. O00167. recombinant Eya2, OMFP fluorescence dephosphorylation (OMFP is methylfluorescein phosphate). Potency, µM (series often up to 76.9 µM), inactives show at the top dose activity, negative = inhibition, actives largely listed as inhibitors. 330,000 compounds, 0.006% hits; also: % is scaled to controls: 0 for no effect and ±100 for the full control effect
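Eya2 (0.2 uM) preincubated 10 min at ambient with compound, then OMFP substrate added at 50 uM; 10 min reaction in 50 mM HEPES pH 7.5, 50 mM NaCl, 5 uM MgCl2, 0.05% BSA, 1 mM DTT. Fluorescence read at Ex 485/Em 525 nm.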
GALK inh: inhibitors of human galactokinase; AID 1868; P51570; Purified GALK, Kinase-Glo residual ATP luminescence; 270,000 compounds, 0.007% hits; Potency, µM (top dose mostly 57.5 µM), inactives show at the highest dose activity change, negative = inhibition, most hits filed as inhibitors; also: % is scaled to controls: 0 for no effect and ±100 for the full control effect
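Compounds were pin-transferred into ATP buffer (35 uM final), then GALK plus galactose (5 nM, 100 uM final) was added. After 1 h at room temperature, Kinase-Glo Plus was added and luminescence read after 10 min.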
Numbers without * were called inactive; ? = inconclusive; . = no result given. The entries come from a sample that favours hits as a whole. Unless noted, calls follow the shape of the dose curve; as a rule, active = well fitted inhibition curve with a large enough effect; inconclusive = small, poorly fitted or top-dose-only effect, or effect the other way; inactive = flat fitted curve, though single readings scatter. Potency is read from the fitted curve at half-maximal effect.

SMILES	ClpP mod	USP2a inh	Eya2 inh	GALK inh
O=C(NCc1ccc2c(c1)OCO2)c1ccccn1	1%	2%	7%	-1%
Cc1ccc2oc3nc(C)c(C(=O)O)cc3c(=O)c2c1	28µM*	2%	10%	10%
c1ccc(Oc2ccc(-c3ccnc4nc(N5CCOCC5)nn34)cc2)cc1	.	1%	-3%	-2%
CCC1CCc2c(sc(NC(=O)C3c4ccccc4Oc4ccccc43)c2C(N)=O)C1 (stereo not given)	?	1%	4%	0%
O=C(NC1CCCCCC1)C1CCN(C(=O)c2ccc(Br)cc2)CC1	-1%	6%	1%	-2%
O=S(=O)(c1ccc(-c2cnc(C3CC3)o2)cc1)N1CCN(c2ccccc2F)CC1	28µM*	.	.	.
Cc1ccc2c(CC(=O)N(C)c3c(N)n(Cc4ccccc4)c(=O)[nH]c3=O)coc2c1	25µM*	1%	-15%	.
NS(=O)(=O)c1ccc(CCNC(=O)Cn2c(-c3cccs3)cc3ccccc32)cc1	35µM*	.	.	.
CCOC(=O)Nc1nnc(-c2ccccc2OC)s1	3.5µM*	-4%	-16%	-3%
CCCCN(C(=O)C1CC(=O)N(Cc2ccc(C)cc2)C1)c1c(N)n(CCCC)c(=O)[nH]c1=O (stereo not given)	22µM*	3%	-5%	.
CCOC(=O)C1=C(C)N=C2c3ccccc3C(=O)C2C1c1ccc(C)cc1 (stereo not given)	-2%	-1%	-5%	.
CCS(=O)(=O)N1Cc2ccccc2CC1C(=O)N(C)CC(=O)Nc1cccc(F)c1 (stereo not given)	-1%	2%	-5%	.
CCOC(=O)C1CCN(C(=O)c2cc3cc4cc(OC)ccc4nc3o2)CC1	18µM*	4%	10%	-4%
O=C(c1c(Cl)cccc1Cl)N1CCN(c2ccccn2)CC1	32µM*	3%	6%	0%
CCN(CC)Cc1c(O)ccc2c(=O)c(-c3ccccc3)coc12	4%	0%	-20%	-1%
C=CCNC(=O)c1ccc2nc(-c3ccccc3)c(-c3ccccc3)nc2c1	20µM*	6%	-1%	-6%
CC(C)CC(NC(=O)C(CC(C)C)NC(=O)OC(C)(C)C)C(N)=O (stereo not given)	-1%	-1%	-5%	0%
Cc1nn(C)c(Cl)c1CN1CCCC(C(=O)Nc2ccc(-c3cscn3)cc2)C1 (stereo not given)	25µM*	0%	-8%	-2%
COc1cc(C(=O)Nc2ccc3c(c2)C(=O)N(CCC(=O)O)C3=O)cc(OC)c1OC	1%	4%	1%	-2%
COCCn1c(=N)c(C(=O)NCc2ccco2)cc2c(=O)n3ccccc3nc21	28µM*	2%	-5%	4%
COC(=O)Nc1cccn(Cc2c(Cl)cccc2Cl)c1=O	?	-1%	-5%	1%
N#CCCN(C(=O)COC(=O)CNC(=O)c1ccc(-c2ccccc2)cc1)c1ccc(F)cc1	-15%	2%	-18%	.
CN(C)CCn1c2c(c(SCC(=O)Nc3cccc4ccccc34)nc1=O)CCCC2	-24%	1%	3%	.
COc1ccccc1-c1nnn(C/C(N)=N/O)n1	1%	-1%	2%	0%
Cc1ccc(C)c(NC(=O)Cn2c(=O)n(Cc3ccco3)c(=O)c3oc4ccccc4c32)c1	32µM*	.	.	.
SMILES	ClpP mod	USP2a inh	Eya2 inh	GALK inh
O=c1oc2ccccc2c(O)c1C=NCc1ccccn1	1%	4%	-4%	1%
COc1cc(NC(=O)c2ccccc2-c2ccccc2)cc(OC)c1OC	.	1%	?	5%
CCOCCCNc1ncnc2c1[nH]c1ccccc12	16µM*	0%	-34%	0%
O=S(=O)(Cc1ccccc1)C1CCCCC1O (stereo not given)	14µM*	0%	9%	-3%
O=C(Nc1cccc([N+](=O)[O-])c1)ONC1=NCCCCC1	.	4%	-14%	0%
N#Cc1cc2cc3c(cc2nc1N1CCOCC1)OCO3	32µM*	1%	-5%	4%
COc1cc(OC)c(Nc2nc3ccc(C)cc3n3nnnc23)cc1Cl	0%	.	.	.
COc1ccc(-c2sc3ccccc3c2-c2ccc(OCCN3CCCCC3)cc2)cc1	28µM*	-1%	-24%	.
Nc1c(Cl)cc(Cl)cc1C(=O)OCC(=O)N1CCCC1=O	.	-1%	-31%	.
COc1ccc(OC)c(C(O)c2nc3ccccc3n2C(C)C)c1 (stereo not given)	-2%	-2%	-12%	0%

Screening data: PubChem BioAssay, National Center for Advancing Translational Sciences (NCATS)
